From PubChem BioAssay AID504834 (National Center for Advancing Translational Sciences (NCATS), 2011)
Among all 320,000 compounds or so, about 22,000 (6.9%) were called active. Inconclusive results (about 27%) are left out. Calls follow the shape of the dose curve; as a rule, active = well fitted inhibition curve with a large enough effect; inconclusive = small, poorly fitted or top-dose-only effect, or another doubt; inactive = no such curve, though single readings can be large or run the other way. The entries come from a sample that favours actives as a whole. Where a call stands in place of a potency, no number is given.

Test: Primary qHTS for delayed death inhibitors of the malarial parasite plastid, 96 hour incubation
Settings: P. falciparum luciferase reporter growth; series mostly up to 28.7 µM
Method in brief: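 Delayed-death screen, second-generation endpoint: infected erythrocytes, 2% hematocrit, 0.05% parasitemia final; 96 hours at 37 C, 5% CO2; luciferase detection reagent; luminescence decrease equals reduced growth.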
Potency is read from the fitted curve at half-maximal effect.

Row | Structure (SMILES) | Potency
1 | Cc1ccc(-n2ncc3c2CCCC3NC(=O)c2cnccn2)cc1C (stereo unspecified) | inactive
2 | COc1ccc(C(=O)NC(C)Cn2nc(C)cc2C)cc1OC1CCN(C(C)=O)CC1 (stereo unspecified) | inactive
3 | O=C(Nc1cccc(Cl)c1N1CCOCC1)c1cccnc1 | 9.28 µM (active)
4 | COc1ccccc1N(CC(=O)NC1CCCC1)C(=O)C1(C)CC(=O)N=C2C=CC(C)=CN21 (stereo unspecified) | inactive
5 | O=C(NCCc1ccccc1)C(=O)NCC1OCCN1S(=O)(=O)c1cccs1 (stereo unspecified) | inactive
6 | COc1ccc(NC(=O)CC(NC(C)c2ccccc2)C(=O)O)cc1 (stereo unspecified) | inactive
7 | Cc1cccc(C(=O)OC(C)C(=O)NC2CCCc3ccccc32)c1O (stereo unspecified) | inactive
8 | CC(=O)NCCC(=O)Nc1cc(S(=O)(=O)N2CCCCC2)ccc1Oc1cccc(C)c1 | inactive
9 | Cc1cccc(C)c1NC(=O)CN(C)C(=O)CCC(=O)c1ccccc1 | inactive
10 | N#Cc1ccsc1NC(=O)CN1CCCCC1 | inactive
11 | CCC(=O)Nc1cccc(C2=NOC3(C2)C[C@@H](C(N)=O)N(C(=O)c2cc([N+](=O)[O-])cc([N+](=O)[O-])c2C)C3)c1 (stereo partly specified) | 0.0657 µM (active)
12 | CN(C(=O)COc1ccccc1)c1nnc(-c2ccncc2)s1 | 4.15 µM (active)
13 | NC(=O)C1CC(=O)N(c2ccc(OCC(=O)NCc3ccccc3)cc2)C1 (stereo unspecified) | inactive
14 | COc1ccc(C(=O)N/N=C(\C)CC(=O)Nc2ccc(Cl)cn2)cc1 | inactive
15 | CCOC(CNC(=O)C(=O)NCC(c1ccco1)N1CCN(c2ccc(OC)cc2)CC1)OCC (stereo unspecified) | inactive
16 | COc1cccc(CNS(=O)(=O)c2csc(C(N)=O)c2)c1 | inactive
17 | COc1ccc(/C=C/C(=O)c2cc(Br)ccc(=O)c2O)cc1 | 10.4 µM (active)
18 | CCOC(=O)c1csc(NC(=O)c2ccc(S(=O)(=O)N3CCCC3)cc2)n1 | inactive
19 | CCOc1ccc(OCc2ccc(C(=O)N(C)c3ccccc3)o2)cc1 | inactive
20 | COc1ccc(NC(=O)CSCc2ccc([N+](=O)[O-])cc2)cc1OC | inactive
21 | O=C(c1cccnc1)N1CCN(S(=O)(=O)c2cccs2)CC1 | inactive
22 | CCN1CCN(C(=O)C2CCN(S(=O)(=O)c3cc(Cl)ccc3Cl)CC2)CC1 | inactive

Row | Structure (SMILES) | Potency
23 | O=C(NCc1ccc(Cl)cc1)NCc1ccc(Cl)cc1 | inactive
24 | COc1ccc(CCNC(=S)N2CCN(S(=O)(=O)c3ccc(F)cc3)CC2)cc1 | 2.94 µM (active)
25 | CCOC(=O)C1(CCOC)CCN(Cc2cc3ccccc3s2)CC1 | inactive
26 | CCCC(C(=O)OCCN(CC)CC)(c1ccccc1)c1ccccc1 | 10.7 µM (active)
27 | CCn1ccnc1CN(C)C(=O)c1cc(COc2ccc(-n3cncn3)cc2)on1 | inactive
28 | COCCOC1CCN(C(=O)c2ccc(OC)c(OC3CCN(C(C)C)CC3)c2)CC1 | inactive
29 | Cc1nc(C(=O)Nc2ccc(Cl)cc2)sc1C1(C)CC(c2ccccc2)=NO1 (stereo unspecified) | inactive
30 | COc1ccc(C2=NN(C(=O)CSc3nnnn3C)C(c3ccco3)C2)cc1 (stereo unspecified) | inactive
31 | CCC(=O)N1CCc2cc(S(=O)(=O)NC(C(=O)N3CCc4ccccc4C3)C(C)C)ccc21 (stereo unspecified) | inactive
32 | Cn1c(N)c(C(=O)COC(=O)c2cnc(Cl)c(Cl)c2)c(=O)n(C)c1=O | inactive
33 | Cc1sc(NC(=O)c2ccc3ncsc3c2)c(C(N)=O)c1C | inactive
34 | CC(C)NC(=O)C(c1ccc(F)cc1)N(C(=O)CCC(=O)Nc1ccccn1)c1ccccc1F (stereo unspecified) | inactive
35 | CCOc1cc(C(=S)N2CCOCC2)ccc1O | 13.1 µM (active)
36 | CCOC(=O)Cc1csc(NC(=O)CSc2ccc(Br)cc2)n1 | 2.62 µM (active)
37 | NC(=O)Nc1cccc(C(F)(F)F)c1 | inactive
38 | O=C(Nc1ccc(F)cc1)N1CCCC(c2nc3c(nnn3Cc3ccccc3Cl)c(=O)[nH]2)C1 (stereo unspecified) | inactive
39 | CC(=O)Nc1cccc(Nc2nc(-c3cccs3)nc3ccccc23)c1 | 9.28 µM (active)
40 | CC(=O)Nc1ccc(Nc2c3ccccc3nc3ccccc23)cc1 | inactive
41 | CC(C)(C)NC(=O)CSc1nnc(NC(=O)CCc2ccccc2)s1 | inactive
42 | O=C(COC(=O)c1ccccn1)NNC(=O)c1ccc([N+](=O)[O-])cc1 | inactive
43 | C=CCNC(=S)NNC(=O)c1ccc(Br)o1 | inactive
44 | CCN(CC)CCC(c1cc(OC)c(OC)c(OC)c1)c1c(OC)cc(OC)c2c(-c3ccccc3)cc(=O)oc12 (stereo unspecified) | 2.94 µM (active)

Row | Structure (SMILES) | Potency
45 | Cc1ccc(C(=O)N2CCCC2)c(F)c1F | inactive
46 | CCCCSc1nc2c(c(=O)n1CC)SC(C)C2 (stereo unspecified) | inactive
47 | COc1ccc(C(O)(C2CCCCC2)C(CN2CCCC2)c2ccccc2)cc1 (stereo unspecified) | inactive
48 | C/C(=N\NC(=S)NC1CCCCC1)c1ccc(C)o1 | 4.65 µM (active)
49 | CCn1cc(C(=O)N[C@@H](C)C(=O)NCCO)c(=O)c2cc3c(cc21)OCO3 | inactive
50 | CC(=O)Nc1ccc(SC[C@H](Cc2ccccc2)N2CC[C@@H](C)CCC2=O)cc1 | 3.29 µM (active)
51 | COc1ccc(CCNS(=O)(=O)c2cn(C)nc2C)cc1 | inactive
52 | O=C(Nc1nc(-c2ccc(-c3ccccc3)cc2)cs1)c1cnccn1 | inactive
53 | O=C(CSc1nnc(-c2ccccc2)o1)N1CCOCC1 | inactive
54 | COc1ccc(C)cc1NC(=O)C(Sc1ccccc1)c1ccccc1 (stereo unspecified) | inactive
55 | CN1CN(C)c2ccc([N+](=O)[O-])c3cccc1c23 | inactive
56 | CC(NC(=S)Nc1ccc(S(N)(=O)=O)cc1)c1ccc2c(c1)OCO2 (stereo unspecified) | 4.65 µM (active)
57 | COc1nnc(-c2ccc(C)c(S(=O)(=O)N(C)C)c2)c2ccccc12 | inactive
58 | COc1ccc(-c2[nH]ncc2CN(Cc2nccn2C)C(C)C)cc1F | inactive
59 | CC(C)n1c(=O)c(C=Nc2ccc(Br)cc2)c(O)n(Cc2ccco2)c1=O | 10.4 µM (active)
60 | CN(CC(=O)NCC(c1ccccc1)N1CCCC1)S(=O)(=O)c1ccc(Cl)cc1 (stereo unspecified) | 8.28 µM (active)
61 | CCOc1ccccc1NC(=O)C1CCC(CNc2c(N3CCOCC3)c(=O)c2=O)CC1 (stereo unspecified) | inactive
62 | Cc1nn(-c2ccccn2)c2c1C(c1ccncc1)C1=C(CC(C)(C)CC1=O)N2 (stereo unspecified) | 5.86 µM (active)
63 | C[C@@H]1CC[C@@]2(OC1)O[C@H]1C[C@H]3[C@@H]4CC=C5C[C@@H](O)[C@H](O)C[C@]5(C)C4CC[C@]3(C)[C@H]1[C@@H]2C (stereo partly specified) | inactive
64 | CN1CCN(NC(=O)Nc2ccc(Br)cc2)CC1 | inactive
65 | Cc1cc(C)c(NC(=O)CN2C(=O)NC(Cc3ccccc3)C2=O)c(C)c1 (stereo unspecified) | inactive
66 | O=C(Nc1ccccc1-c1nnn(CC(=O)N2CCN(c3ccccc3)CC2)n1)c1cccs1 | 9.28 µM (active)

Row | Structure (SMILES) | Potency
67 | O=C(O)C1CCCCC1C(=O)N1CCN(S(=O)(=O)c2ccc(F)cc2)CC1 (stereo unspecified) | inactive
68 | CCCn1nnnc1NCc1ccc(CC)cc1 | inactive
69 | O=C(CSc1nnc(-c2cnccn2)n1Cc1ccco1)c1ccc(Cl)c(Cl)c1 | inactive
70 | COc1cc(NC(=O)c2ccccc2)c(OC)cc1NC(=O)Cc1ccccc1 | inactive
71 | Cc1cc(Nc2ccc(C(=O)N3CCCCC3)cc2)c2cccc(C)c2n1 | inactive
72 | O=C(O)CCCC(=O)N1N=C(c2ccco2)CC1c1ccco1 (stereo unspecified) | inactive
73 | COc1ccc(C(CNCC(=O)Nc2ccccc2F)N(C)C)cc1 (stereo unspecified) | inactive
74 | CC(=O)NS(=O)(=O)c1ccc2c(c1)Cc1cc(S(=O)(=O)NC(C)=O)ccc1-2 | inactive
75 | COc1ccccc1/C=C/C=N/NC(=O)CN1CCN(Cc2ccccc2)CC1 | inactive
76 | O=C(COc1ccc(S(=O)(=O)N2CCOCC2)cc1Cl)N1CCOCC1 | inactive
77 | O=C(CSC(=S)N1CCOCC1)c1cc(Br)cc(Br)c1O | inactive
78 | CCNc1nc(Oc2ccc(C(=O)OC)cc2)nc(N2CCOCC2)n1 | inactive
79 | COC(=O)c1ccc(CSc2nncn2C)cc1 | inactive
80 | COc1ccc(Cn2c(O)c(/C=C3/C=CC=N3)c(=O)[nH]c2=O)cc1 | inactive
81 | CCOc1ccc(C(C)=O)cc1COC(=O)CNC(=O)c1cccs1 | inactive
82 | CC[C@@H](C)[C@H](NC(=O)CCc1c(C)c2cc3c4c(oc3c(C)c2oc1=O)CCCC4)C(=O)O | inactive
83 | Fc1ccccc1/C=C1\CCCC2=C1Nc1ncnn1C2c1ccccc1F (stereo unspecified) | 1.04 µM (active)
84 | O=C(Nc1ccccc1)Nc1ccc(C(F)(F)F)cn1 | inactive
85 | COCCCNc1nc2c(-c3cccc(C)c3)nnn2c2ccc(Cl)cc12 | inactive
86 | COc1ccc2oc(C(=O)NCc3ccco3)c(C)c2c1 | inactive
87 | COc1ccc(S(=O)(=O)N(C)CC(=O)N2CCCC2)cc1 | inactive
88 | COC(=O)c1ccccc1NC(=O)CSc1nnnn1C | inactive

Row | Structure (SMILES) | Potency
89 | O=C(NCc1cc(F)cc(C(F)(F)F)c1)C1CCC(=O)N(C2CCCC2)C1 (stereo unspecified) | inactive
90 | Cn1cc(S(=O)(=O)Nc2ccc(Cl)cc2Cl)c(=O)n(C)c1=O | inactive
91 | C=C1CCC(N(O)c2cc(C)on2)C(=C)CCC2C1CC2(C)C (stereo unspecified) | 4.65 µM (active)
92 | O=[N+]([O-])c1ccc(O)c(/C=N/Nc2ccccc2[N+](=O)[O-])c1 | inactive
93 | CSc1n[nH]c(=S)n1N | inactive
94 | COc1ccc2oc(=O)c(C(=O)NCc3ccccn3)cc2c1 | inactive
95 | CCCOc1ccc(N/C=C/C(=O)C(C)(C)C)cc1 | inactive
96 | CC(=O)Nc1ccc(S(=O)(=O)NC2Cc3ccccc3C2)cc1 | inactive
97 | CCOc1ccc(CN2CCN(CCCc3ccccc3)C(CCO)C2)cc1 (stereo unspecified) | inactive
98 | Cc1cc(-c2ccc(C)c(S(=O)(=O)NCCCN(Cc3ccccc3)C(C)C)c2)on1 | inactive
99 | Cc1ccc(CN2CC(C(=O)NNC(=O)Cn3ccc(C(F)(F)F)n3)CC2=O)cc1 (stereo unspecified) | inactive
100 | COc1ccc(C(=O)NC2CC(C)(C)Cc3c2cnn3-c2ccccc2C)o1 (stereo unspecified) | inactive
101 | COc1ccc(N2CCN(C(=O)CSc3ncnc4c3cnn4-c3ccc(OC)cc3)CC2)cc1 | inactive
102 | O=C(NCC1CCN(Cc2ccccc2Cl)CC1)Nc1cccc(Cl)c1 | 1.65 µM (active)
103 | COc1ccc(/C=N/Nc2cc(N3CCOCC3)nc(C)n2)c(OC)c1 | inactive
104 | Cc1cccn2c(=O)c(C=O)c(Nc3ccc(S(N)(=O)=O)cc3)nc12 | 5.86 µM (active)
105 | COc1ccccc1CNC(=O)Cn1cc2c(n1)CCCC2 | inactive
106 | COc1cccc(C(=O)NCCS(=O)(=O)NCC2CCCO2)c1 (stereo unspecified) | inactive
